Only some compounds are listed: those with a hit (about 14% of all), similar ones and a draw of the others.
Pf growth 48h = P. falciparum growth inhibition at 48 hours (one generation) | AID 504832 | hit rate 5.9% among 310,000 | Potency, µM (top dose mostly 28.7 µM), inactives show at the highest dose activity change, negative = inhibition, hits mostly inhibitors | P. falciparum luciferase growth in erythrocytes, 48 h; note: potency is the fitted concentration of half-maximal effect
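Luciferase-expressing P. falciparum in infected erythrocytes (2% hematocrit, 0.1% parasitemia final) in RPMI 1640/0.5% Albumax were exposed to compound for 48 hours at 37 C, 5% CO2; growth read as luminescence.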
HCMV antiviral = inhibitors of human cytomegalovirus. HFF cells, HCMV-luciferase reporter, 72 h; hits give low values. activity change, negative = inhibition, % at 57.5 µM. hit rate 4.5% among 410,000. AID 1259415; in the data active = activity change below about -60%; inconclusive = no clear call, values can overlap the other calls; inactive = above about -39%
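Steps: HFFs plated, 16 h 37C; compounds added; HCMV-luciferase added to MOI 1 PFU/cell; 72 h 37C; OneGlo reagent, 5 min room temperature; luminescence read, normalized to controls.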
Pf growth 96h = inhibits malaria parasite growth, 96 h; hit rate 6.9% among 320,000; Potency, µM (top dose mostly 28.7 µM), without a hit: at the top dose activity change, negative = inhibition, usual class: inhibitors; P. falciparum luciferase reporter growth, 96 h; note: potency is the fitted concentration of half-maximal effect
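Compounds incubated with erythrocytes infected by luciferase-expressing P. falciparum (2% hematocrit, 0.05% parasitemia final) for 96 hours, 37 C in 5% CO2. Growth inhibition scored as decreased luciferase luminescence.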
Sm TGR block = S. mansoni TGR enzyme inhibition; Q962Y6; purified TGR, DTNB reduction, TNB absorbance 405 nm; Potency, µM (series often up to 114 µM), without a hit: at the highest dose activity change, negative = inhibition, usual class: inhibitors; hit rate 3% among 360,000; note: potency is the fitted concentration of half-maximal effect; nearly all actives have a fitted effect of over 60% in size
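Kinetic colorimetric format: TGR-catalysed, NADPH-driven DTNB reduction monitored via TNB absorbance. Enzyme dispensed at 20 nM; compound exposure 15 min at room temperature before reaction start.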
FBPA Giardia inh = inhibitors of Giardia lamblia fructose-1,6-bisphosphate aldolase; purified Giardia FBPA; Potency, µM (doses to about 59.6 µM), inactives show top-dose activity, negative = inhibition, most hits filed as inhibitors; hit rate 0.71% among 290,000; note: potency is the fitted concentration of half-maximal effect; nearly all actives have a fitted effect of over 55% in size
Target sequence (A8B2U2 whole entry, looked up): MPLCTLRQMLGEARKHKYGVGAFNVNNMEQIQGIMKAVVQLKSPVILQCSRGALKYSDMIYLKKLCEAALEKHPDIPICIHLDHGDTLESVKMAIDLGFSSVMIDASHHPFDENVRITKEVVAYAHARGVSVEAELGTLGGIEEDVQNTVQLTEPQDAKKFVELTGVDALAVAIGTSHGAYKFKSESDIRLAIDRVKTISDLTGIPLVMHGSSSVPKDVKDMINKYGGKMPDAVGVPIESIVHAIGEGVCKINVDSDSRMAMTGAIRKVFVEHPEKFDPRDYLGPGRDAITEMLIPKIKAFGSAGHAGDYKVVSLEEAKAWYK
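40 nM FBPA preincubated 10 min at RT with compound (up to 57.5 uM final), then substrate plus GAPDH/TPI/NAD/arsenate coupling and diaphorase/resazurin added. Fluorescence read after 20 min at RT, 525/598 nm.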
* = called active by the depositor; ? = inconclusive; nt = no result given; [ ] = another dose, or the depositor's remark. Unless noted, calls come from the whole dose curve; as a rule, active = well fitted curve in the direction sought with a large enough effect; inconclusive = small, poorly fitted or top-dose-only effect, or another doubt; inactive = no such curve, though single readings can be large; an effect the other way counts as inactive or inconclusive. % is set by controls: 0 for no effect and ±100 for the full control effect.

SMILES	Pf growth 48h	HCMV antiviral	Pf growth 96h	Sm TGR block	FBPA Giardia inh
CSc1nc2ccccc2n1CC(=O)Nc1c(C)cccc1C	2%	69	7.4µM*	6%	-5%
COC(=O)[C@@]12CCCCN1[C@H](c1ccc(-c3ccc(F)cc3)c(OC)c1)[C@H]1C(=O)N(C)C(=O)[C@H]12	nt	-9	nt	nt	nt
COc1cc(OC)c(NC(=O)c2ccc3c(c2)N(Cc2ccc(C)cc2)CCS3)cc1Cl	nt	0	nt	3%	nt
C[C@H](N)C(=O)N[C@@H](Cc1ccc(F)cc1)C(=O)N[C@@H](CCCN=C(N)N)C(=O)N[C@@H](CC1CCCCC1)C(=O)N[C@@H](CCCCN=C(N)N)C(=O)N[C@@H](Cc1ccc(O)cc1)C(N)=O	nt	nt	nt	nt	3%
CS(=O)(=O)N(Cc1ccccc1Cl)c1ccc(C(=O)NCc2ccccn2)cc1	?	-22	10µM*	-3%	6%
Cc1ccc(CNC(=O)c2ccc(N3CCC4(CC3)CC(c3cccc(Br)c3)=NO4)c(NC(=O)c3c(Cl)cccc3Cl)c2)cc1	5.9µM*	-3	9.3µM*	-4%	nt
Cc1ccc(CNC2CCCCC2)s1	0%	-5	?	7%	?
O=C(Nc1ccccn1)c1ccc([N+](=O)[O-])o1	?	nt	?	-26%	-8%
CCc1ccc(NC(=O)CSc2nc3c(sc4ccccc43)c(=O)n2CCCOC(C)C)cc1	nt	?	nt	8%	nt
COc1ccc(OCC(=O)NNC(=O)c2cccc(O)c2)cc1	-17%	-27	?	-2%	6%
CCOc1ccccc1OCC(=O)OCc1csc(CC(=O)Nc2ccccc2C)n1	-7%	-38	13%	-4%	nt
Cc1ccc(C(=O)/C=C/c2ccc(Br)cc2)o1	?	31	91%	0%	0%
COc1ccc(-c2c(-c3cc(OC)cc(OC)c3)n(C)c3ccc(-c4ccc5[nH]ccc5c4)cc23)cc1	-26%	0	?	-8%	nt
C[N+](C)(C)CCN(Cc1ccc(Cl)cc1)c1ccccn1	6.6µM*	-63*	2.3µM*	-37%	3%
COc1ccc(S(=O)(=O)N2CCN(CC(=O)N3CCc4ccccc4C3)CC2)cc1OC	?	-12	9.3µM*	-22%	nt
CC(=O)NC(C)(c1ccccc1)c1nc(-c2cccc(C#N)c2)cs1 (centres undefined)	nt	9	nt	nt	nt
Cc1c(C(=O)c2ccc(Cl)cc2Cl)cnc2cc3c(cc12)OCO3	8.3µM*	9	13µM*	-3%	-3%
COc1ccc(NC(=O)/C(Cl)=C(/Cl)S(=O)(=O)Cc2ccc(C)cc2)cn1	nt	nt	?	2.5µM*	-7%
CC(=O)OCC(=O)[C@@]1(O)[C@H](C)C[C@@H]2[C@H]3CCC4=CC(=O)C=C[C@]4(C)[C@]3(F)[C@@H](O)C[C@@]21C	-3%[12.8 µM]	nt	-22%[12.8 µM]	nt	1%[21.7 µM]
COc1ccc(/C=N/NC(=S)Nc2ccccc2[N+](=O)[O-])cc1O	131%	-66*	28%	-2%	-7%
O=C(Nc1cccc([N+](=O)[O-])c1)c1ccc([N+](=O)[O-])o1	nt	-87*	nt	nt	nt
O=C(N/N=C/c1ccncc1)c1cccc(N/N=C/c2ccncc2)c1	-15%	19	?	6%	2%
CCOC(=O)c1ccc(NC(=O)c2ncn3c2C(=O)NC[C@H]3C)cc1	nt	-31	nt	nt	nt
CCOC(=O)c1sc2nc(CC(=O)OC)nc(NCCN3CCOCC3)c2c1C	?	?	?	25µM*	5%
COc1ccc(N2CCN(C(CNC(=O)C(=O)NCc3ccc(C)cc3)c3cccnc3)CC2)cc1 (centres undefined)	nt	-27	nt	-1%	nt
SMILES	Pf growth 48h	HCMV antiviral	Pf growth 96h	Sm TGR block	FBPA Giardia inh
COc1ccc(OCCSc2ncccn2)cc1	194%	25	?	-2%	1%
CCC(=O)N1CCc2cc(CNS(=O)(=O)c3cc(OC)ccc3OC)ccc21	nt	42	nt	3%	nt
Cc1ccc(NC(=O)CC2SC3=NCCCN3C2=O)c(C)c1 (centres undefined)	?	6	-8%	2.8µM*	-24%
O=C(NCC(=O)N1CCN(c2ccccc2)CC1)c1ccc(Cl)cc1	-5%	9	3%	10%	5%
COc1cc(-c2[nH]ncc2CN(C)Cc2cc(C)[nH]n2)cc(OC)c1OC	-17%	-21	?	3%[57.1 µM]	3%
CCN(CC)CCN(Cc1cc2cccc(C)c2[nH]c1=O)C(=S)Nc1ccccc1	12µM*	-24	8%	12%	-2%
Cc1nc(SCC(=O)Nc2ccccc2Cl)oc1C	-30%	?	46%	2%	nt
CCOC(=O)CCCc1c[nH]c2ccccc12	-10%	-10	?	32%	1%
COc1cccc(OC)c1C(=O)NC1C(=O)N2C1SC(C)(C)C2C(=O)O (centres undefined)	3%	nt	-3%	nt	-6%
CCOc1ccc(N2C(=O)CC(N)C2=O)cc1 (centres undefined)	-11%	27	-6%	3.5µM*	1%
CC(=O)Nc1cnc(-c2cc(C)c(O)c(C)c2)cn1	nt	193	nt	nt	nt
CCCCCCc1cc2cc(C(=O)NCc3ccccc3)c(=N)oc2cc1O	?	-69*	-13%	0%	-11%
O=C(O)CSc1nnc(-c2ccc(Cl)cc2Cl)n1Cc1ccccc1	17%	8	13%	-2%	2%
O=c1c2ccccc2[nH]c(=S)n1CCCN1CCN(c2ccccc2)CC1	nt	-67*	41%	0%	-3%
CCc1nc(SCC(=O)Nc2cccc(C(F)(F)F)c2)c2c(=O)n(C)c(=O)n(C)c2n1	9.3µM*	-6	?	5%	0%
CC(C)Nc1nc(NC(C)C)nc(SCC(N)=O)n1	3%	-27	?	0%	6%
CN(C)S(=O)(=O)c1cccc(NC(=O)C2Cc3ccccc3CN2C(=O)c2ccco2)c1 (centres undefined)	?	20	?	18µM*	-7%
COc1ccc(-n2nc(C(=O)Nc3ccc(C)cn3)c3c4ccccc4n(C)c3c2=O)cc1Cl	nt	11	nt	7%	nt
Cc1cc(N2CCOCC2)ccc1/C=C1\NC(=O)N(CC(=O)Nc2ccc(F)cc2)C1=O	58%	-25	2.9µM*	nt	1%
COc1cccc(CNc2nc(NCC3CC3)nc3ccsc23)c1	nt	-71*	nt	nt	nt
CCCCN=Cc1c(C)[nH]n(-c2ccccc2)c1=S	29%	?	50%	0%	?
c1cncc(CNc2ncncc2-c2ccc3c(c2)OCO3)c1	nt	nt	nt	nt	-8%
COC(=O)c1ccc(C(NC(=O)OCc2ccccc2)/C(C)=C/[C@@H](C)C(=O)NCc2cccnc2)cc1 (some centres undefined)	nt	nt	nt	nt	4%
Cc1ccc(CNC(=O)CN(C)C2=NS(=O)(=O)c3ccccc32)cc1	-3%	-40	48%	-3%	nt
Cc1cc(N2CCCCC2)nc(N2CCCCC2)n1	28%[1.15 µM]	-61*	?	1%	2%
O=C(COc1cccc(Cl)c1)NCC(c1cccs1)N1CCOCC1 (centres undefined)	?	0	?	-25%	nt
O=C(c1ccc(N2CCN(S(=O)(=O)c3ccccc3)CC2)c([N+](=O)[O-])c1)N1CCOCC1	-23%	7	-24%	-17%	2%
Cc1cccn2c(=O)c3cc(C(=O)NCCN4CCOCC4)c(=N)n(CCCN4CCOCC4)c3nc12	2.9µM*	-2	0%	6%	7%
COC(=O)c1ccccc1NC(=O)c1nc(S(=O)(=O)Cc2ccccc2F)ncc1Cl	nt	24	nt	-24%	nt

Screening results as filed in PubChem.
